Drawing on ChEMBL document CHEMBL2218924, “A broad activity screen in support of a chemogenomic map for kinase signalling research and drug discovery” (Biochem J, 2013), this text covers residual activity for 16 compounds.

Structures are written as SMILES.

The target in the first experiment is Serine/threonine-protein kinase pim-1 (Homo sapiens) (UniProt P11309). As to conditions: at 1 µM.
Serine/threonine-protein kinase pim-1 (Homo sapiens), sequence (P11309 whole entry, looked up): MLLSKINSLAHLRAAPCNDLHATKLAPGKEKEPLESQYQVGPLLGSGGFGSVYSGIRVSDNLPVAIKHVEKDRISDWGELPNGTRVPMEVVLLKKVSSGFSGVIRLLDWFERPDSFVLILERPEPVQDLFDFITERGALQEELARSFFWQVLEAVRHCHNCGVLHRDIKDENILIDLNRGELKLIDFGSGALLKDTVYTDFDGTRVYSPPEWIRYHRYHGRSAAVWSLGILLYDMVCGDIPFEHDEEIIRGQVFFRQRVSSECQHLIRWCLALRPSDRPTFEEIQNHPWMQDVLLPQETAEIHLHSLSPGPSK
As a reminder, the residual activity is the signal under treatment as a percentage of the control signal. For the compound `COc1cc2ncnc(Nc3ccc(OCc4ccccc4)cc3)c2cc1OC`, the residual activity was 99%.

Turning to `C[S+]([O-])c1ccc(-c2nc(-c3ccc(F)cc3)c(-c3ccncc3)[nH]2)cc1` (stereo not given), the residual activity worked out at 84%.

As to `CC(C)[C@H](CO)Nc1nc(Nc2cccc(Cl)c2)c2ncn(C(C)C)c2n1`, the residual activity was found to be 100%.

As to `COC(=O)[C@@]1(O)C[C@H]2O[C@]1(C)n1c3ccccc3c3c4c(c5c6ccccc6n2c5c31)C(=O)NC4`, the residual activity worked out at 10%.

Take `O=C1NC(=O)c2c1c1c3ccccc3n3c1c1c2c2ccccc2n1C1CCC3O1`: the residual activity is -2%.

In the case of `O=[N+]([O-])/C=C/c1ccc2c(c1)OCO2`, the residual activity amounted to 79%.

For the compound `COc1ccc2c(c1)/C(=C/c1cnc[nH]1)C(=O)N2`, the residual activity came to 66%.

Regarding `CCn1cnc2c(Nc3cccc(Cl)c3)nc(N[C@@H]3CCCC[C@@H]3N)nc21`, the residual activity amounted to 94%.

Consider `c1cc(-c2cnn3cc(-c4ccc(OCCN5CCCCC5)cc4)cnc23)ccn1`, for which the residual activity came to 104%.

As for `COc1ccc2c(c[n+](C)c3c4cc5c(cc4ccc23)OCO5)c1OC`, the residual activity was 93%.

Turning to `O=c1[nH]c2ccccc2n1C1CCN(Cc2ccc(-c3nc4cc5[nH]cnc5cc4nc3-c3ccccc3)cc2)CC1`, the residual activity worked out at 88%.

Take `O=C1Nc2ccc3ncsc3c2/C1=C/c1c[nH]cn1`: the residual activity is 26%.

The next experiment shares this target. As to conditions: at 10 µM.
For `COc1cc2ncnc(Nc3ccc(OCc4ccccc4)cc3)c2cc1OC`, the residual activity came out at 90%.

With `C[S+]([O-])c1ccc(-c2nc(-c3ccc(F)cc3)c(-c3ccncc3)[nH]2)cc1` (stereo not given), the residual activity came to 97%.

For the compound `CC(C)[C@H](CO)Nc1nc(Nc2cccc(Cl)c2)c2ncn(C(C)C)c2n1`, the residual activity was determined as 68%.

As for `COC(=O)[C@@]1(O)C[C@H]2O[C@]1(C)n1c3ccccc3c3c4c(c5c6ccccc6n2c5c31)C(=O)NC4`, the residual activity stood at 1%.

Turning to `CC(C)(C)c1cc(C=C(C#N)C#N)cc(Br)c1O`, the residual activity came to 51%.

As for `O=C1NC(=O)c2c1c1c3ccccc3n3c1c1c2c2ccccc2n1C1CCC3O1`, the residual activity amounted to 1%.

For `COc1cc(OC)c(/C=C2\C(=O)Nc3ccccc32)c(OC)c1`, the residual activity is 75%.

Regarding `O=[N+]([O-])/C=C/c1ccc2c(c1)OCO2`, the residual activity stood at 85%.

In the case of `COc1ccc2c(c1)/C(=C/c1cnc[nH]1)C(=O)N2`, the residual activity is 32%.

`CCn1cnc2c(Nc3cccc(Cl)c3)nc(N[C@@H]3CCCC[C@@H]3N)nc21`: the residual activity worked out at 23%.

Turning to `c1cc(-c2cnn3cc(-c4ccc(OCCN5CCCCC5)cc4)cnc23)ccn1`, the residual activity turned out to be 60%.

As to `COc1ccc2c(c[n+](C)c3c4cc5c(cc4ccc23)OCO5)c1OC`, the residual activity stood at 93%.

Turning to `O=c1[nH]c2ccccc2n1C1CCN(Cc2ccc(-c3nc4cc5[nH]cnc5cc4nc3-c3ccccc3)cc2)CC1`, the residual activity is 87%.

In the case of `O=C1Nc2ccc3ncsc3c2/C1=C/c1c[nH]cn1`, the residual activity is 5%.

The target in the next experiment is Serine/threonine-protein kinase pim-2 (Homo sapiens) (UniProt Q9P1W9). As to conditions: at 1 µM.
Serine/threonine-protein kinase pim-2 (Homo sapiens), sequence (Q9P1W9 whole entry, looked up): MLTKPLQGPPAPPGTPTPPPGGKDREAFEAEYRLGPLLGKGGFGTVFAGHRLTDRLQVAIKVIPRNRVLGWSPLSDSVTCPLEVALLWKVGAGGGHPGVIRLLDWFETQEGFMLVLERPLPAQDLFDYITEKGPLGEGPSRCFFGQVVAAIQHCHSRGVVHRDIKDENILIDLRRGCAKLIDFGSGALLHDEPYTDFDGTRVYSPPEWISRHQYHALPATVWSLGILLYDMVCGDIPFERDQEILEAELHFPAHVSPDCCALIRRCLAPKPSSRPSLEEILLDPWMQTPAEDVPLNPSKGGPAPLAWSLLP
With `COc1cc2ncnc(Nc3ccc(OCc4ccccc4)cc3)c2cc1OC`, the residual activity was determined as 110%.

On to `C[S+]([O-])c1ccc(-c2nc(-c3ccc(F)cc3)c(-c3ccncc3)[nH]2)cc1` (stereo not given), for which the residual activity is 125%.

For `CC(C)[C@H](CO)Nc1nc(Nc2cccc(Cl)c2)c2ncn(C(C)C)c2n1`, the residual activity turned out to be 116%.

Turning to `O=C1c2ccccc2-c2nc3nnnn3nc21`, the residual activity is 104%.

In the case of `COC(=O)[C@@]1(O)C[C@H]2O[C@]1(C)n1c3ccccc3c3c4c(c5c6ccccc6n2c5c31)C(=O)NC4`, the residual activity was found to be 2%.

In the case of `O=C1NC(=O)c2c1c1c3ccccc3n3c1c1c2c2ccccc2n1C1CCC3O1`, the residual activity worked out at 6%.

Regarding `COc1cc(OC)c(/C=C2\C(=O)Nc3ccccc32)c(OC)c1`, the residual activity was 137%.

As to `O=[N+]([O-])/C=C/c1ccc2c(c1)OCO2`, the residual activity worked out at 134%.

For `COc1ccc2c(c1)/C(=C/c1cnc[nH]1)C(=O)N2`, the residual activity was found to be 69%.

As to `CCn1cnc2c(Nc3cccc(Cl)c3)nc(N[C@@H]3CCCC[C@@H]3N)nc21`, the residual activity turned out to be 97%.

Take `c1cc(-c2cnn3cc(-c4ccc(OCCN5CCCCC5)cc4)cnc23)ccn1`: the residual activity amounted to 117%.

For the compound `COc1ccc2c(c[n+](C)c3c4cc5c(cc4ccc23)OCO5)c1OC`, the residual activity worked out at 86%.

On to `CCc1nc(-c2ccc(OC)cc2)[nH]c1-c1ccncc1`, for which the residual activity worked out at 126%.

As for `O=c1[nH]c2ccccc2n1C1CCN(Cc2ccc(-c3nc4cc5[nH]cnc5cc4nc3-c3ccccc3)cc2)CC1`, the residual activity came to 85%.

Turning to `O=C1Nc2ccc3ncsc3c2/C1=C/c1c[nH]cn1`, the residual activity was found to be 13%.

The next experiment has the same target. As to conditions: at 10 µM.
With `COc1cc2ncnc(Nc3ccc(OCc4ccccc4)cc3)c2cc1OC`, the residual activity worked out at 105%.

As for `C[S+]([O-])c1ccc(-c2nc(-c3ccc(F)cc3)c(-c3ccncc3)[nH]2)cc1` (stereo not given), the residual activity turned out to be 96%.

Consider `CC(C)[C@H](CO)Nc1nc(Nc2cccc(Cl)c2)c2ncn(C(C)C)c2n1`, for which the residual activity was found to be 122%.

For the compound `O=C1c2ccccc2-c2nc3nnnn3nc21`, the residual activity came to 108%.

Turning to `COC(=O)[C@@]1(O)C[C@H]2O[C@]1(C)n1c3ccccc3c3c4c(c5c6ccccc6n2c5c31)C(=O)NC4`, the residual activity is -2%.

In the case of `O=C1NC(=O)c2c1c1c3ccccc3n3c1c1c2c2ccccc2n1C1CCC3O1`, the residual activity was -2%.

Consider `O=[N+]([O-])/C=C/c1ccc2c(c1)OCO2`, for which the residual activity stood at 110%.

For the compound `COc1ccc2c(c1)/C(=C/c1cnc[nH]1)C(=O)N2`, the residual activity stood at 19%.

As to `CCn1cnc2c(Nc3cccc(Cl)c3)nc(N[C@@H]3CCCC[C@@H]3N)nc21`, the residual activity was found to be 39%.

As for `c1cc(-c2cnn3cc(-c4ccc(OCCN5CCCCC5)cc4)cnc23)ccn1`, the residual activity came to 127%.

On to `COc1ccc2c(c[n+](C)c3c4cc5c(cc4ccc23)OCO5)c1OC`, for which the residual activity amounted to 88%.

For the compound `CCc1nc(-c2ccc(OC)cc2)[nH]c1-c1ccncc1`, the residual activity came to 125%.

Regarding `O=c1[nH]c2ccccc2n1C1CCN(Cc2ccc(-c3nc4cc5[nH]cnc5cc4nc3-c3ccccc3)cc2)CC1`, the residual activity was determined as 98%.

With `O=C1Nc2ccc3ncsc3c2/C1=C/c1c[nH]cn1`, the residual activity is 3%.
